# VACV mCherry inh: inhibitors of vaccinia virus infection (mCherry reporter signal); Vaccinia virus mCherry reporter infection, fluorescence; AID 720579; Potency, µM (doses to about 36.5 µM), for the others: top-dose activity change, negative = inhibition, usual class: inhibitors; 310,000 tested, 0.63% active; calls by dose curve; tested in A549 cells; further: nearly all actives have a fitted effect of over 35% in size
# Vaccinia Venus: inhibitors of vaccinia virus (Venus reporter). Vaccinia virus Venus reporter expression, fluorescence. Potency, µM (titrated, usually from 36.5 µM), without a hit: at the top dose activity change, negative = inhibition, usual class: inhibitors. 330,000 tested, 0.46% active. AID 720580; calls by dose curve; tested in A549 cells; further: nearly all actives have a fitted effect of over 30% in size
# AmpC inh no detg: blocks E. coli AmpC beta-lactamase in detergent-free assay. 330,000 tested, 0.52% active. AmpC nitrocefin hydrolysis, absorbance 480 nm, 0.0001% Triton. Potency, µM (highest dose often 57.1 µM), without a hit: at the top dose activity change, negative = inhibition, usual class: inhibitors. P00811. AID 485341;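 further: plate controls were no compound for no effect and no enzyme for full effect; nearly all actives have a fitted effect of over 20% in size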
# Target sequence (P00811 whole entry, looked up): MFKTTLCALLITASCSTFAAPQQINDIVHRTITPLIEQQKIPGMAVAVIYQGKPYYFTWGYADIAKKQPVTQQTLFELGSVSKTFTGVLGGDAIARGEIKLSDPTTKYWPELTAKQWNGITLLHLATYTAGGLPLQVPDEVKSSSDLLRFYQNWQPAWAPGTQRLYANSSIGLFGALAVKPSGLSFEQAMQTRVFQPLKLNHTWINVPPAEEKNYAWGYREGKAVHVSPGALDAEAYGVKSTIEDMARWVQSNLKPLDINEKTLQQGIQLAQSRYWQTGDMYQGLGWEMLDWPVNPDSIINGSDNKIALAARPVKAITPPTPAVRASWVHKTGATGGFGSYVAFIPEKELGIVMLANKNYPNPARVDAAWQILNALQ
#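 20 mM phosphate pH 7.0 + 0.01% (detergent screen) or 0.0001% Triton X-100; 5.3 nM AmpC reagent; cpd preinc 15 min RT; nitrocefin (800 uM stock) to start; A480 q20 s × 4 min; Activity was normalised to no-enzyme and no-compound control wells.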
# AmpC detergent: blocks E. coli AmpC beta-lactamase in detergent assay. P00811. AmpC hydrolysis of nitrocefin, absorbance 480 nm, 0.01% Triton. Potency, µM (top dose mostly 114 µM), for the others: at the top dose activity change, negative = inhibition, usual class: inhibitors. 370,000 tested, 0.041% active. AID 485294;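 further: 0% = no-compound wells and -100% = no-enzyme wells; nearly all actives have a fitted effect of over 25% in size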
#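 20 mM phosphate pH 7.0 + 0.01% (detergent screen) or 0.0001% Triton X-100; 5.3 nM AmpC reagent; cpd preinc 15 min RT; nitrocefin (800 uM stock) to start; A480 q20 s × 4 min; Activity was normalised to no-enzyme and no-compound control wells.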
# Starred values were filed as active, the others as inactive; i = inactive; ? = inconclusive; / = no result given; [ ] = dose if it differs, or a comment. Only some compounds are listed: those with a hit (about 1.1% of all), similar ones and a draw of the others. Unless noted, the call rests on the fitted dose curve; in most records, active means well fitted curve in the direction sought with a large enough effect; inconclusive means small, poorly fitted or top-dose-only effect, or another doubt; inactive means no such curve, though single readings can be large; an effect the other way counts as inactive or inconclusive. Unless noted, on the % scale 0 is the no-effect control and ±100 the full control effect; potency means the concentration at half of the fitted maximal effect.
SMILES,VACV mCherry inh,Vaccinia Venus,AmpC inh no detg,AmpC detergent
COc1ccc(C(=O)Cn2c(NCCCO)nc3ccccc32)cc1,-21%,-1%,/,/
Cc1ccc(C2=NN(C(=O)c3cccs3)C(c3ccccc3O)C2)cc1 (stereo unspecified),-1%,11%,7.9µM*,-4%
Cc1cc(Nc2nc3ccccc3[nH]c2=O)n(-c2ccccc2)n1,7.1µM*,8.9µM*,-6%,6%
Cc1cc(Nc2sc(C(=O)c3ccc(F)cc3)c(N)c2C(=O)Nc2ccc(F)cc2)ccc1Cl,5µM*,?,/,15%
Cc1ccccc1Cn1nc(C)c(NC(=O)c2noc3c2CCc2ccccc2-3)c1C,?,?,4µM*,?
C=C[C@H](CC(C)C)N(Cc1ccccc1)S(=O)(=O)N(Cc1ccccc1)[C@H](C=C)CC(C)C,-13%,-6%,/,/
COc1ccc(CN2CCOc3c(O)cc(-c4cc(C)c5ccc(F)cc5n4)cc3C2)c(O)c1,-18%,-10%,/,/
O=C(C1CC12CCN(Cc1cccc3cccnc13)CC2)N1CCN(Cc2cccs2)CC1 (stereo unspecified),-11%,-5%,/,/
Oc1c(CN2CCc3ccccc3C2)cc(Cl)c2cccnc12,2.5µM*,?,-22%,?
CCSc1ccc2nnc(-c3ccc(F)cc3)n2n1,-17%,-11%,0.4µM*,3%
COCc1c(C(=O)NC2CCCC2)cnn1-c1nccc(-c2ccco2)n1,-14%,-9%,/,/
COc1ccc2c(c1)-c1nc(-n3ncc(C(=O)NCc4cccc(C)n4)c3C3CC3)ncc1CC2,-3%,-3%,/,/
O=C(c1cccs1)N1N=C(c2ccccc2)CC1c1ccccc1O (stereo unspecified),-11%,?,16µM*,8%
CCN(CC)c1ccc(NC(=O)/C=C\c2ccccc2Cl)cc1,-30%,?,-24%,2%
O=C(CSc1ccncc1)NCC1Cc2cccc(-c3cncnc3)c2O1 (stereo unspecified),i,-9%,/,/
COC(=O)[C@@H]1CCCN1C(=O)c1cnn(-c2ncc3c(n2)-c2ccccc2CCC3)c1C1CC1,-5%,-3%,/,/
N#Cc1ccc(-c2csc(NNC(=O)c3ccccc3)n2)cc1,?,12%,-37%,-13%
Cc1cccc(-n2ncc3c(Nc4c(C)n(C)n(-c5ccccc5)c4=O)ncnc32)c1,-16%,-15%,11%,7%
CCS(=O)(=O)NCc1c(C)ncc2c1CCN(C(=O)c1csc(-c3cccs3)n1)C2,-5%,0%,/,/
Cc1csc(CN(C)C(=O)c2sc3ncnc(NCC4CCCO4)c3c2C)n1 (stereo unspecified),i,-2%,/,/
CC(C)(C)c1ccc(C2CC2C(=O)N/N=C\c2ccc[nH]2)cc1 (stereo unspecified),?,4µM*,-40%,8%
CN(C)CCCNS(=O)(=O)c1ccc(NC2CCCCCC2)c([N+](=O)[O-])c1,8.9µM*,-19%,104%,-2%
CC(C)CN(C(=O)c1ccc2c(c1)OCCO2)c1c(N)n(Cc2ccccc2)c(=O)[nH]c1=O,-1%,-9%,-25%,0%
COC(=O)/C=c1/sc2nc3ccccc3n2c1=O,-12%,-4%,-34%,45µM*
Nc1nc2ncc(CNc3ccc(C(=O)NC(CCC(=O)O)C(=O)O)cc3)nc2c(=O)[nH]1 (stereo unspecified),-7%,-8%,/,/
SMILES,VACV mCherry inh,Vaccinia Venus,AmpC inh no detg,AmpC detergent
Cc1cc2c(c(-c3cnccn3)c1)OC(CNC(=O)c1cc(Cl)ccc1F)C2 (stereo unspecified),-14%,-14%,/,/
C=CCNC(=O)Nc1ccc(Br)cc1Cl,/,/,-14%,-7%
CCN1CCN(Cc2ccc(NC(=O)c3cc(NC(=O)c4nccnc4N)cc(OC)c3)cc2C(F)(F)F)CC1,-1%,-16%,62%,6%
CN(C)c1ccc(/C=C/c2ccnc3c(O)cccc23)cc1,10µM*,?,/,/
Oc1ccc(NC(=S)N=Nc2c(O)[nH]c3ccc(Br)cc23)cc1,?,-16%,18µM*,2%
C#CCOCCOCCOCCNc1nc(N2CCN(C(=O)CCCCCCCCCCNC(=O)[C@H](CO)n3cc(CCCCCN)nn3)CC2)nc(N2CCN(C(=O)CCCCCCCCCCNC(=O)[C@H](CCCN=C(N)N)n3cc(C[C@@H](C)CC)nn3)CC2)n1,/,/,269%,4%
COc1ccc(-c2csc(NC(C)c3nc4cc(Cl)c(N5CCCCC5)cc4n3CCCO)n2)cc1 (stereo unspecified),8.9µM*,?,/,/
COc1cc(C2c3cc4c(cc3OC(NNC(N)=S)C2C)OCO4)cc(OC)c1OC (stereo unspecified),2.8µM*,?,/,/
Cn1c(=O)c(=O)n(C)c2cc(N3CCOCC3)c(NS(=O)(=O)c3ccc(F)c(Cl)c3)cc21,11µM*,?,-15%,-11%
